# Shown are actives, neighbours in structure and some others; about 10% of the full set was active somewhere.
# G9a inh: G9a (human) methyltransferase inhibition; G9a H3K9 monomethylation, AlphaScreen, 2 h; AID 504332; Q96KQ7; 350,000 compounds, 8.8% hits; Potency, µM (highest dose often 102 µM), for the others: top-dose activity, negative = inhibition, most hits filed as inhibitors; note: potency is the fitted concentration of half-maximal effect; nearly all actives have a fitted effect of over 75% in size
# Target sequence (Q96KQ7 913-1193 limits assumed): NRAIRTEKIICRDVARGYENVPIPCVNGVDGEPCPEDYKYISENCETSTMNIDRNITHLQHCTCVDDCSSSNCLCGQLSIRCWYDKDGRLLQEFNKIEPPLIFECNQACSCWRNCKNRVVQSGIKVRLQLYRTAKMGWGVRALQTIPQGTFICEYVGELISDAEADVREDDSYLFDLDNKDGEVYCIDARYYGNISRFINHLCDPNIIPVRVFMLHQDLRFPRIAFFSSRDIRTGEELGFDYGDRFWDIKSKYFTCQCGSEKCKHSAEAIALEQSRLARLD
#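 Chemiluminescent proximity detection of H3K9 monomethylation, read after 10 min bead incubation in the dark. Reaction: 20 nM G9a, 500 nM biotin-H3K9 peptide, 20 uM SAM cofactor, 2 h, room temperature, following 15 min enzyme-compound preincubation.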
# CCT modulator: modulators of cytosolic chaperonin (CCT/TRiC) activity; purified chaperonin ATPase assay, HTRF ADP detection, 30 min; activity change, % (test concentration not listed), hits read low; 360,000 compounds, 0.3% hits; in the data active = activity change below about -30%
#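 ATPase activity: ADP formed was measured by HTRF Transcreener (665/615 nm ratio) after 30 min at 37 deg C with 10 uM ATP. Compounds screened at one 76 uM concentration against 40 or 20 nM TRiC in Tris pH 7.4/KCl/MgCl2/DTT buffer.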
# Mm-Cpn inhibitor: M. maripaludis TRiC chaperonin inhibition | purified Mm-Cpn ATPase, ADP Transcreener TR-FRET | Potency, µM (titrated, usually from 76.9 µM), for the others: top-dose activity, negative = inhibition, hits mostly inhibitors | 330,000 compounds, 0.031% hits; note: potency is the fitted concentration of half-maximal effect; nearly all actives have a fitted effect of over 80% in size
#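 Measured: ADP formation by purified Mm-CPN. Conditions: 25 nM protein, 10 uM ATP, Tris pH 7.4 with Mg2+, K+ and DTT, 37°C for 30 min. Detection: Transcreener HTRF after 30 min at room temperature.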
# VDR inh: inhibitors of human vitamin D receptor. P11473. VDR-SRC2-3 peptide fluorescence polarization, 2 h. Potency, µM, for inactives: max response, negative = inhibition, most hits filed as inhibitors. 400,000 compounds, 0.93% hits; note: potency is the fitted concentration of half-maximal effect
# Target sequence (P11473 whole entry, looked up): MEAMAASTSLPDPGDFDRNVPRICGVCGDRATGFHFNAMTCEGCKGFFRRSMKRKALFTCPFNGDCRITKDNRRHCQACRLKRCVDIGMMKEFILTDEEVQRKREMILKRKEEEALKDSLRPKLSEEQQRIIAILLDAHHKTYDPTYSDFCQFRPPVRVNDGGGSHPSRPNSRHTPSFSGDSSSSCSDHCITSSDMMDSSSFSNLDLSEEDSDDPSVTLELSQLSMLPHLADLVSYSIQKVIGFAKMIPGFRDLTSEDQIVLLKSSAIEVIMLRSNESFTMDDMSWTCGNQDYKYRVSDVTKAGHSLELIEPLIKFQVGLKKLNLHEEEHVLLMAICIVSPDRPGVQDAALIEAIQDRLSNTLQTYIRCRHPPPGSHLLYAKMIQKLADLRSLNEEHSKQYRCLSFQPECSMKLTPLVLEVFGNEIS
#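 Fluorescence polarization assay measuring small-molecule disruption of VDR binding to the coregulator peptide SRC2-3. Compounds were pin-transferred (23 nl) into the reagent mix and incubated 2 h at room temperature before reading.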
# PLK1 PBD block: PLK1 (human) polo-box domain binding inhibition; AID 720504; 360,000 compounds, 2.8% hits; Plk1 PBD binding of FITC phosphopeptide, fluorescence polarization; Potency, µM, for the others: max response, negative = inhibition, most hits filed as inhibitors; note: potency is the fitted concentration of half-maximal effect; series mostly up to about 57 µM; nearly all actives have a fitted effect of over 65% in size
# Sfp inh: inhibitors of Bacillus subtilis Sfp phosphopantetheinyl transferase; Q9F4F7; Biochemical Sfp PPTase activity, qHTS; Potency, µM, for the others: largest response in the series, negative = inhibition, hits mostly inhibitors; 310,000 compounds, 3.5% hits;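 note: the enzyme is Sfp with the accession as filed and its product quenches rhodamine fluorescence; potency is the fitted concentration of half-maximal effect; 0% = enzyme reaction without inhibitor and -100% = no enzyme wells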
#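 After 15 min at room temperature with compound, 15 nM Sfp received 5 uM rhodamine-CoA plus 12.5 uM BHQ-2-ybbR (50 mM Hepes pH 7.6, 10 mM MgCl2). Rate came from the fluorescence difference over 30 min, ex 525/em 598 nm.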
# The depositor's hits bear a star; ? = inconclusive; · = no result given; [ ] = another dose, or the depositor's remark. Unless noted, calls come from the whole dose curve; as a rule, active = well fitted curve in the direction sought with a large enough effect; inconclusive = small, poorly fitted or top-dose-only effect, or another doubt; inactive = no such curve, though single readings can be large; an effect the other way counts as inactive or inconclusive. Unless noted, % is set by controls: 0 for no effect and ±100 for the full control effect.
SMILES,G9a inh,CCT modulator,Mm-Cpn inhibitor,VDR inh,PLK1 PBD block,Sfp inh
COc1ccc(-c2nc(C(=O)O)cs2)cc1OC,?,1,-4%,45%,-3%,-25%
O=C(c1ccc(-n2cnnn2)cc1)N1CCOCC1,-10%[12.7 µM],-7,-2%,1%,-5%,-2%
CCOc1ccc(NC(=S)NC(=O)/C=C/c2ccc(OC)c(OC)c2)c([N+](=O)[O-])c1,50µM*,0,1%,-11%,?,50µM*
C/C(=N\NC(=O)c1cc(C(C)(C)C)[nH]n1)C12CC3CC(CC(C3)C1)C2,0%,-5,-1%,-29%,17µM*,5%
Cc1ccc(OCCOCCN2CCCCC2)c([N+](=O)[O-])c1,·,-3,-4%,-1%,-5%,56µM*
Cc1c(C(=O)N2CCN(Cc3ccc4c(c3)OCO4)CC2)sc2ncnc(N3CCN(c4ccccc4)CC3)c12,21%,1,-8%,3%,1%,10%
Nn1c(=S)[nH]c2sc3c(c2c1=O)CCCC3,·,1,·,?,?,·
COc1cc(/C=N/n2cnnc2)ccc1OCCOc1ccccc1,-24%,-3,0%,-1%,-3%,26%
CCCCNC(=O)NC1(C(F)(F)F)Oc2ccccc2O1,?,0,0%,-18%,-2%,9%
COc1cccc(C(=O)Nc2nc3nc(C)c(C)c(=O)n3[nH]2)c1,?,·,·,12%,·,·
COc1ccc(C(=O)c2c(C(F)(F)F)oc3c2C(=O)c2ccccc2C3=O)cc1,7.9µM*,0,-2%,0%,-13%,-1%
COc1ccc(-n2c(=O)c3ccccc3n(Cc3ccc(F)cc3Cl)c2=O)cc1OC,5%[59 µM],·,·,-6%,·,·
Cc1ccc(NC(=O)CC(C)S(=O)(=O)c2ccc3c(c2)NC(=O)CO3)cc1Cl (stereo unspecified),9%[59 µM],·,·,8%,·,·
COc1ccc(NC(=O)C2CCN(S(=O)(=O)c3ccc4[nH]c(=O)ccc4c3)CC2)cc1Cl,8%[59 µM],·,·,0%,·,·
CC(C)OC(=O)C(C(=O)OC(C)C)=C1SC=CS1,28%[59 µM],·,·,-3%,·,16%
CCCCOC(=O)C(C)c1c(C)[nH]c(=S)[nH]c1=O (stereo unspecified),40µM*,-2,-3%,-2%,-8%,-3%
COC(=O)c1ccc(CN2CCc3ccc(NC(=O)c4ccncc4)cc3C2)cc1,50µM*,0,-1%,6%,-2%,16%
Cc1cc(N2CCN(C)CC2)nc2ccc(NC(=O)c3ccc(Br)o3)cc12,-26%[12.7 µM],-3,2%,-11%,-7%,-6%
CN(C)c1ccc(CNc2nc(-c3ccco3)nn2C(=O)c2cccc([N+](=O)[O-])c2)cc1,7.9µM*,·,·,11%,·,·
O=C(CCl)N1CCN2C(=O)c3ccccc3C12c1ccc(Cl)cc1 (stereo unspecified),?,-2,1%,?,?,19%
COCc1cc(C)nc(SCC(=O)c2ccc(O)c(O)c2)c1C#N,10µM*,1,-7%,3%,-28%,56µM*
COC(=O)c1ccc(NC(=O)c2cc3cc4ccc(OC)c(Cl)c4nc3s2)cc1,5%[59 µM],·,·,4%,·,·
Cc1ccc2cc(C)c3nnc(SCC(=O)N4CCN(C(=O)c5ccco5)CC4)n3c2c1,50µM*,-2,1%,12%,-5%,14%
CC(C)(C)c1ccc(C(=O)NC(=S)NCC2CCCO2)cc1 (stereo unspecified),40µM*,-2,1%,-7%,1%,0%
CC1Cc2cc(/C(O)=C3/C(=O)C(=O)N(CCCn4ccnc4)C3c3cccc([N+](=O)[O-])c3)ccc2O1 (stereo unspecified),50µM*,0,-5%,-1%,-14%,15%
SMILES,G9a inh,CCT modulator,Mm-Cpn inhibitor,VDR inh,PLK1 PBD block,Sfp inh
Cc1ccc(-c2cc(-c3ccccc3Cl)c(C#N)c(N)n2)o1,?,1,0%,-9%,?,11µM*
O=C(O)c1ccc(N2C(=O)/C(=C/c3ccc(-c4ccc([N+](=O)[O-])cc4)o3)C=C2c2ccccc2)cc1,5.6µM*,-2,-3%,?,12µM*,50µM*
CCn1c(=O)n(CC)c2cc(N3CCCC3)c(NC(=O)c3cccc(Cl)c3)cc21,40µM*,0,-1%,-16%,-14%,-13%
Cc1cc2c(c(=O)o1)C(C1C=CCCC1)C(C#N)=C(N)O2 (stereo unspecified),?,1,-1%,6%,1%,-7%
Cn1c(CSc2nc3ccccc3s2)n[nH]c1=S,2.5µM*,-9,0%,25%,30µM*,5%
COc1ccccc1CNc1ccnc(-c2cccc(NS(C)(=O)=O)c2)n1,0%[0.501 µM],·,·,?,·,0%
Cc1cc2nc(-c3ccc(NC(=O)c4ccccc4F)cc3)oc2cc1C,9%[59 µM],·,·,-5%,·,·
CN1C[C@@H]2[C@@H]3C(=O)N(Cc4ccccc4)C(=O)[C@@H]3[C@](C)(C1=O)N2C(=O)c1ccccc1,·,1,·,-8%,8%,·
CCc1ccc2nc(NC(=O)c3ccc(N4C(=O)CCC4=O)cc3)sc2c1,-2%[59 µM],-1,0%,5%,2%,22%
C/C=C(/C)C(=O)O[C@H]1CC(C)=CC(=O)[C@@]2(C)CC[C@@](O)(C(C)C)[C@H]12,·,·,·,4%,·,3%
Cc1ccccc1NC(=O)CSc1nc2c(c(=O)n(C)c(=O)n2C)n1Cc1ccccc1F,-5%[59 µM],·,·,-9%,·,·
CCn1cc(C(=O)O)c(=O)c2cc(F)c(N3CCN(C(=S)NC(=O)c4c(OC)cccc4OC)CC3)cc21,35µM*,-2,0%,2%,-9%,-17%
CCC(Cn1nnc2ccccc2c1=O)NC(=O)Nc1cc(C)cc(C)c1 (stereo unspecified),6%[59 µM],·,·,-15%,·,·
COc1ccc(-c2cc3nc(C)c(CCC(=O)NCc4ccccc4Cl)c(C)n3n2)c(OC)c1,-36%[59 µM],·,·,-1%,·,·
CN(C)CCCn1c(SCC(=O)Nc2nc(-c3cccc(Br)c3)cs2)nc2ccccc2c1=O,?,1,-12%,7%,-12%,45µM*
Cc1cc(C)c(CSc2nnc(C)n3c2cc2occc23)c(C)c1,?,·,·,-7%,·,·
COc1ccc(/C=C2\SC(=S)N(CCC(=O)Nc3cccc(C(=O)O)c3)C2=O)cc1,·,-2,0%,-12%,-18%,-12%
CC(C)CCn1c(Oc2ccccc2F)nc2c1c(=O)n(C)c(=O)n2C,-9%[59 µM],·,·,-2%,·,·
COc1ccccc1N1CCN(Cc2ccc(-c3ccccc3[N+](=O)[O-])o2)CC1,45µM*,-2,1%,-1%,-17%,?
C(=N\N1CCN(Cc2ccccc2)CC1)/c1cccs1,?,-11,-3%,-6%,-1%,10%
O=C(Cn1c2ccccc2c(=O)c2ccccc21)N/N=C/c1cc([N+](=O)[O-])ccc1N1CCCCCC1,23%[12.7 µM],-5,1%,-1%,-1%,11µM*
Cc1ccc2nc(NC(=O)C3CCN(S(=O)(=O)c4cc([N+](=O)[O-])ccc4Cl)CC3)sc2c1,?,-1,-1%,-19%,-9%,-3%
COc1ccc(NC(=O)N2CCN(S(C)(=O)=O)CC2)cc1,-8%,0,3%,?,27µM*,14%
N#Cc1c(-c2ccccc2)nc(SCC(=O)N2c3ccccc3Sc3ccccc32)[nH]c1=O,?,1,-13%,-11%,19µM*,6%

# Bioassay records: PubChem, National Center for Advancing Translational Sciences (NCATS)
